Measured values taken from article PMC7826789 (International Journal of Molecular Sciences, 2021).

Legend:
Conditions in all cases: Compound Concentration (nM):1000
STK33 = tested on: STK33
STK35 = tested on: STK35
STK36 = tested on: STK36
STK39 = tested on: STK39
SYK = tested on: SYK
SgK110 = tested on: SgK110
TAK1 = tested on: T1, TAK1
T1 construct: gene MAP3K7

TAOK1 = tested on: TAOK1
TAOK2 = tested on: TAOK2
TAOK3 = tested on: TAOK3
TBK1 = tested on: TBK1
TEC = tested on: TEC
TESK1 = tested on: TESK1
TGFBR1 = tested on: TGFBR1
TGFBR2 = tested on: TGFBR2
TIE1 = tested on: TIE1
TIE2 = tested on: T2, TIE2
T2 construct: gene TEK

TLK1 = tested on: TLK1
TLK2 = tested on: TLK2
TNIK = tested on: TNIK
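Note: KINOMEscan scanMAX binding as percent activity remaining versus control; lower means stronger binding.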

SMILES | Percent Control (STK33) [%] | Percent Control (STK35) [%] | Percent Control (STK36) [%] | Percent Control (STK39) [%] | Percent Control (SYK) [%] | Percent Control (SgK110) [%] | Percent Control (TAK1) [%] | Percent Control (TAOK1) [%] | Percent Control (TAOK2) [%] | Percent Control (TAOK3) [%] | Percent Control (TBK1) [%] | Percent Control (TEC) [%] | Percent Control (TESK1) [%] | Percent Control (TGFBR1) [%] | Percent Control (TGFBR2) [%] | Percent Control (TIE1) [%] | Percent Control (TIE2) [%] | Percent Control (TLK1) [%] | Percent Control (TLK2) [%] | Percent Control (TNIK) [%]
NS(=O)(=O)c1ccc(N/N=C2\C(=O)Nc3ccc(C(=O)NCc4ccncc4)cc32)cc1 [GW300657X] | 87 | 93 | 97 | 74 | 73 | 100 | 29 | 84 | 99 | 100 | 33 | 100 | 100 | 100 | 100 | 85 | 100 | 71 | 75 | 82
Cl.c1ccc(Cc2nc3ccc(Nc4ncnc5ccccc45)cc3[nH]2)cc1 [GR269666A] | 97 | 100 | 100 | 100 | 100 | 100 | 100 | 100 | 100 | 100 | 100 | 100 | 100 | 100 | 100 | 100 | 100 | 100 | 100 | 100
COc1ccc2c(-c3ccnc(Nc4cccc(OC(F)(F)F)c4)n3)cnn2n1 [GW810372X] | 90 | 100 | 100 | 86 | 83 | 100 | 95 | 73 | 98 | 100 | 80 | 100 | 70 | 100 | 52 | 100 | 100 | 100 | 84 | 100
CC(C)COC(=O)c1ccc2c(c1)/C(=C/Nc1ccc(S(N)(=O)=O)cc1)C(=O)N2 [GW416981X] | 24 | 100 | 100 | 100 | 100 | 100 | 21 | 85 | 100 | 99 | 17 | 100 | 100 | 100 | 42 | 100 | 100 | 100 | 95 | 58
Cl.O=C(O[C@H]1CN[C@H](C#Cc2cc3ncnc(Nc4ccc5c(cnn5Cc5ccccc5)c4)c3s2)C1)N1CCOCC1 [GSK200398A] | 90 | 99 | 100 | 83 | 91 | 100 | 100 | 91 | 97 | 100 | 100 | 100 | 96 | 97 | 100 | 100 | 100 | 80 | 72 | 96
CCS(=O)(=O)c1ccc(OC)c(Nc2ncc(-c3cccc(OC)c3)o2)c1 [GW580509X] | 100 | 100 | 100 | 100 | 96 | 100 | 81 | 100 | 100 | 100 | 100 | 100 | 100 | 81 | 46 | 49 | 100 | 100 | 99 | 75
NS(=O)(=O)c1ccc(N/N=C2\C(=O)Nc3ccc(-c4cnco4)cc32)cc1 [GW276655] | 100 | 99 | 100 | 88 | 100 | 73 | 32 | 86 | 95 | 98 | 63 | 100 | 77 | 100 | 100 | 73 | 100 | 96 | 66 | 26
COc1cc2ncn(-c3cc(O[C@H](C)c4ccccc4Cl)c(C(N)=O)s3)c2cc1OC [GSK237701A] | 100 | 90 | 98 | 94 | 78 | 100 | 78 | 54 | 79 | 71 | 80 | 100 | 100 | 72 | 100 | 13 | 97 | 96 | 98 | 99
COc1ccc(COc2ccc(Cc3cnc(N)nc3N)cc2OC)cc1 [GW632580X] | 100 | 100 | 74 | 91 | 100 | 100 | 97 | 100 | 100 | 100 | 99 | 100 | 99 | 100 | 100 | 100 | 100 | 92 | 100 | 100
COc1ccc2[nH]c3c4[nH]c5ccc(OC)cc5c4c4c(c3c2c1)C(=O)NC4=O [GW296115X] | 33 | 80 | 70 | 100 | 73 | 100 | 20 | 100 | 96 | 96 | 59 | 88 | 90 | 100 | 100 | 100 | 100 | 100 | 95 | 3
CC1=C(C(=O)Nc2ccc3[nH]ncc3c2)C(c2ccc3ccccc3c2)CC(=O)N1 (stereo not shown) [GSK270822A] | 95 | 99 | 100 | 71 | 74 | 100 | 81 | 76 | 96 | 93 | 81 | 90 | 99 | 85 | 100 | 80 | 96 | 89 | 100 | 85
Cl.O=S1CCN(Cc2ccc(-c3ccc4ncnc(Nc5ccc(OCc6ccccc6)c(F)c5)c4c3)o2)CC1 [GW576924A] | 84 | 100 | 100 | 100 | 100 | 100 | 100 | 100 | 100 | 100 | 100 | 100 | 100 | 100 | 100 | 100 | 100 | 100 | 100 | 100
CC1=C(C(=O)Nc2ccc3[nH]ncc3c2)C(c2ccc(Cl)c(Cl)c2)CC(=O)N1 (stereo not shown) [GSK299115A] | 82 | 84 | 100 | 81 | 99 | 100 | 82 | 68 | 77 | 81 | 92 | 92 | 100 | 100 | 100 | 90 | 100 | 84 | 90 | 100
Cl.O=C(Nc1ccc(Oc2ccc3[nH]c(NC(=O)c4ccco4)nc3c2)cc1)Nc1cc(C(F)(F)F)ccc1F [GW683134A] | 9.8 | 81 | 100 | 100 | 100 | 100 | 9.1 | 100 | 97 | 100 | 100 | 100 | 71 | 91 | 89 | 1.1 | 1.9 | 100 | 77 | 100
Cc1cc(O)cc(C)c1/C=C/c1cncc(C(N)=O)c1 [GW435821X] | 94 | 69 | 100 | 100 | 74 | 100 | 100 | 74 | 91 | 98 | 100 | 100 | 100 | 84 | 81 | 100 | 100 | 100 | 100 | 100
NS(=O)(=O)c1ccc(N/N=C2\C(=O)Nc3ccc(Cl)cc32)cc1 [GW280670X] | 95 | 100 | 100 | 100 | 98 | 100 | 81 | 95 | 100 | 100 | 100 | 100 | 100 | 100 | 100 | 100 | 100 | 100 | 100 | 47
CCn1c(-c2nonc2N)nc2c(C#CC(C)(C)O)nc(OCCNC)cc21.Cl [GSK949675] | 100 | 100 | 100 | 98 | 100 | 100 | 85 | 72 | 92 | 90 | 95 | 100 | 100 | 100 | 100 | 100 | 96 | 100 | 100 | 100
COc1cc(C)c(N(C)C(=O)CN(C)C)cc1Nc1nc(Nc2cccc(F)c2C(N)=O)c2cc[nH]c2n1 [GSK2219385] | 91 | 98 | 100 | 81 | 100 | 100 | 93 | 100 | 100 | 100 | 69 | 100 | 92 | 100 | 100 | 82 | 100 | 85 | 100 | 98
CN(C)CCNC(=O)Nc1ccc(N(C)c2ccnc(Nc3ccc(CS(C)(=O)=O)cc3)n2)cc1.Cl [GW830900A] | 85 | 14 | 70 | 78 | 97 | 47 | 48 | 80 | 86 | 89 | 98 | 82 | 100 | 100 | 75 | 72 | 100 | 89 | 100 | 49
O=C1Nc2ccc(C(=O)c3ccco3)cc2C1=Cc1cc(Cl)c(O)c(Cl)c1 [GW406108X] | 86 | 100 | 87 | 81 | 100 | 100 | 30 | 40 | 100 | 85 | 40 | 100 | 100 | 99 | 58 | 100 | 100 | 94 | 97 | 24
